High-throughput results from PubChem BioAssay.
Many of the other results were omitted from the sample, so hits are more common in it than they were.
HTT ATP protect: cytoprotection in Huntington HTT-Q103 PC12 cell model | PC12 HTT-Q103 induced, cytoprotection, ATP luminescence, 40 h | Potency, µM (titrated, usually from 56.4 µM), inactives show cytoprotection (ATP increase), hits mostly activators | 0.14% of 230,000 active; also: potency is read from the fitted curve at half-maximal effect; % of control where 0% means no effect; nearly all actives have a fitted effect of over 45% in size
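Cells were plated at 1500 per well in phenol red-free DMEM with 5% equine and 5% calf serum. Tebufenozide (100 nM final) and compounds were added, then ATPlite reagent, and luminescence was read.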
HttQ103 aggreg: reduces HttQ103-GFP aggregates in PC12 cells; AID 1688; Potency, µM (highest dose often 46.1 µM), for inactives: top-dose activity change, negative = inhibition, usual class: inhibitors; PC12 HttQ103-GFP aggregates, Acumen cytometry, 40 h; 1.1% of 220,000 active; also: potency is read from the fitted curve at half-maximal effect; % is scaled to controls: 0 for no effect and ±100 for the full control effect; nearly all actives have a fitted effect of over 60% in size
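Compounds (qHTS titration) were added to PC12 cells expressing an ecdysone-driven HTT exon 1 Q103–GFP fusion after induction with 100 nM tebufenozide. Aggregate formation was measured as GFP objects in cell lysates.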
PNC assembly inh: inhibitors of perinucleolar compartment assembly; PC3M PTB-GFP, PNC prevalence imaging, 16 h; active compounds read low; activity change (PNC), negative = inhibition, % at 10 µM; 3.1% of 140,000 active; AID 2417;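 active = readout at or below -70, meaning at least 70% loss of cells showing the perinucleolar compartment, a nuclear body marking cancer cells; inconclusive = readout between -30 and a set limit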;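 also: plate controls were DMSO wells for no effect and camptothecin positive control wells for full effect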
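Read-out is percentage of cells bearing a perinucleolar compartment, from automated 20x imaging of fixed, Hoechst-stained PC3M PTB-GFP cells. Cells were seeded 4 h, then exposed 16 h to compound (23 nl of library stock) in duplicate plates.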
Active calls of the source: *; [ ] = dose if it differs, or a comment. Unless noted, calls follow the shape of the dose curve; as a rule, active = well fitted curve in the direction sought with a large enough effect; inconclusive = small, poorly fitted or top-dose-only effect, or another doubt; inactive = no such curve, though single readings can be large; an effect the other way counts as inactive or inconclusive.

Results for O=C(Oc1ccccc1C(=O)N1CCOCC1)c1ccccc1 ?
HTT ATP protect: 14%[10 µM]; HttQ103 aggreg: 6%; PNC assembly inh: 23

Results for COc1ccc(NC(=O)CSc2ccccc2)c(OC)c1 ?
HTT ATP protect: -7%[1.9 µM]; HttQ103 aggreg: 14%; PNC assembly inh: -81*

Results for COC(=O)/C(=C1/Oc2ccc(C(C)(C)C)cc2S1)C(F)(F)F ?
HTT ATP protect: 3%[10 µM]; HttQ103 aggreg: -7%; PNC assembly inh: inconclusive

Results for COc1ccc(CN(C(=O)c2cnccn2)C(C(=O)Nc2ccc(F)cc2)c2ccccc2)cc1 (configuration not stated) ?
HTT ATP protect: 21%[10 µM]; HttQ103 aggreg: -9%; PNC assembly inh: -95*

What do the screens show for `COc1ccc(C2NN=C(c3ccc(C)cc3)S2)cc1OC` (configuration not stated)?
HTT ATP protect: -122%; HttQ103 aggreg: -4%

Results for CCOC(=O)c1cnc(Nc2nc3ccccc3o2)nc1CN1CCN(C)CC1 ?
HTT ATP protect: -34%; HttQ103 aggreg: inconclusive; PNC assembly inh: 29

How did C=CCNc1nc(-c2sc(NC(C)=O)nc2C)cs1 do in these assays?
HTT ATP protect: -34%; HttQ103 aggreg: 13µM*; PNC assembly inh: -19

Results for CCC1(CC)N([O-])C(C)=C(c2ccccc2)[N+]1=O ?
HTT ATP protect: -23%; HttQ103 aggreg: 3%; PNC assembly inh: 8

What do the screens show for `CCN(CC)S(=O)(=O)c1cccc(C(=O)N2CC(O)CC2C(=O)OC)c1` (configuration not stated)?
HTT ATP protect: -1%; HttQ103 aggreg: 8%; PNC assembly inh: -23

How did CCN(CC)c1ccc2cc(-c3nnc(-c4ccncc4)o3)c(=O)oc2c1 do in these assays?
HTT ATP protect: -2%[10 µM]; HttQ103 aggreg: 2.5µM*; PNC assembly inh: -119*

How did Cc1cc(CSc2ccccc2)ccc1NC(=O)c1ccc(Cl)c([N+](=O)[O-])c1 do in these assays?
HTT ATP protect: -7%; HttQ103 aggreg: -1%; PNC assembly inh: -23

Results for COc1ccc2ccccc2c1/C=N/O ?
HTT ATP protect: 4%; HttQ103 aggreg: -19%; PNC assembly inh: -108*

Results for CCC(=O)N1c2ccccc2C(N(C(=O)CC)c2ccccc2)CC1C (configuration not stated) ?
HTT ATP protect: -4%[10 µM]; HttQ103 aggreg: 17%[9.22 µM]

Results for Cc1ccc2nc(-c3ccccc3)nc(SC(C)C(=O)NCc3cccs3)c2c1 (configuration not stated) ?
HTT ATP protect: -14%[10 µM]; HttQ103 aggreg: -14%; PNC assembly inh: 28

How did Cc1cc(/C=C2\SC(=S)NC2=O)c(C)n1-c1ccc(O)cc1 do in these assays?
HTT ATP protect: -25%[10 µM]; HttQ103 aggreg: 3%[9.22 µM]

How did CCCSc1nc2c(cnn2-c2ccc(C)c(C)c2)c(=O)[nH]1 do in these assays?
HTT ATP protect: -10%; HttQ103 aggreg: 4%; PNC assembly inh: -95*

What do the screens show for `CCc1nc2ccccc2n1CC(C)C(=O)O` (configuration not stated)?
HTT ATP protect: -8%[10 µM]; HttQ103 aggreg: -10%; PNC assembly inh: -100*

Results for CC[N+](C)(CC)CC(O)COCC1COc2ccccc2O1 (configuration not stated) ?
HTT ATP protect: 2%[10 µM]; HttQ103 aggreg: -2%; PNC assembly inh: -21

What do the screens show for `CCOC(=O)N1CCN(C(=O)CN(c2cc(Cl)ccc2OC)S(=O)(=O)c2ccccc2)CC1`?
HTT ATP protect: -11%; HttQ103 aggreg: 8%; PNC assembly inh: 41

Results for COc1ccc(OCCC(=O)N2CCCCC2)cc1 ?
HTT ATP protect: -9%; HttQ103 aggreg: -7%; PNC assembly inh: 3

What do the screens show for `COc1cc(C(CCN2CCCCC2)c2c(OC)cc(OC)c3c(-c4ccccc4)cc(=O)oc23)cc(OC)c1OC` (configuration not stated)?
HTT ATP protect: -9%[10 µM]; HttQ103 aggreg: 15%[9.22 µM]

What do the screens show for `CCCCCCCN1N=C(C)C(C(=O)c2ccccc2)C1=O` (configuration not stated)?
HTT ATP protect: -20%; HttQ103 aggreg: inconclusive; PNC assembly inh: -85*

What do the screens show for `COc1ccc2[nH]c(=O)c(CN(Cc3ccco3)C(c3nnnn3Cc3ccccc3)C(C)C)cc2c1` (configuration not stated)?
HTT ATP protect: 15%; HttQ103 aggreg: 18%[9.22 µM]; PNC assembly inh: -9

Results for CCc1cc(-c2[nH]ncc2-c2ccc3c(c2)OCO3)c(O)cc1O ?
HTT ATP protect: -24%; HttQ103 aggreg: 11µM*; PNC assembly inh: 16

How did CCCCC1(CCCC)NC(=S)N(Nc2ccc(C)cc2)C1=O do in these assays?
HTT ATP protect: -11%; HttQ103 aggreg: -12%; PNC assembly inh: -90*

How did S=C(NCC(c1ccco1)N1CCCC1)Nc1ccccc1 (configuration not stated) do in these assays?
HTT ATP protect: -11%; HttQ103 aggreg: 1%

Results for CCNC(=O)C1CN(S(=O)(=O)c2ccccc2)CCN1S(=O)(=O)c1ccccc1 (configuration not stated) ?
HTT ATP protect: 17%[10 µM]; HttQ103 aggreg: 15%; PNC assembly inh: 5

Results for O=C(CSc1nc2ncc(Cl)cc2[nH]1)NC1CCS(=O)(=O)C1 (configuration not stated) ?
HTT ATP protect: -20%; HttQ103 aggreg: 12%

How did COc1ccc(N2CCN(Cc3nc4c(c(=O)[nH]c(=O)n4C)n3CC(C)=O)CC2)cc1 do in these assays?
HTT ATP protect: -2%; HttQ103 aggreg: -16%; PNC assembly inh: -90*

How did FC(F)c1nc2ccccc2[nH]1 do in these assays?
HTT ATP protect: -8%[10 µM]; HttQ103 aggreg: -10%[9.22 µM]

What do the screens show for `O=C(CCCOc1ccccc1)Nc1nncs1`?
HTT ATP protect: -9%[10 µM]; HttQ103 aggreg: 2%; PNC assembly inh: 16

How did COc1c2c(nc3occc13)C(CC=C(C)C)(OC)C(OC(C)=O)CC2 (configuration not stated) do in these assays?
HTT ATP protect: 1%[1.9 µM]; HttQ103 aggreg: -11%; PNC assembly inh: -14

How did Cc1ccc(CNS(=O)(=O)c2ccc3c(c2)n(C)c(=O)c(=O)n3C)cc1 do in these assays?
HTT ATP protect: 12%; HttQ103 aggreg: 12%

How did O=C(NC1CC1)C1=C[C@@H](c2csc3ccccc23)C[C@@H](OCc2ccc(CO)cc2)O1 do in these assays?
HTT ATP protect: 17%[10 µM]; HttQ103 aggreg: 4%[9.22 µM]

Results for CCn1cc(C(=O)NCc2ccco2)c2cc(OC)c(OC)cc2c1=O ?
HTT ATP protect: -15%[1.9 µM]; HttQ103 aggreg: -6%; PNC assembly inh: inconclusive
